Ba/F3 V617F tox: reduce viability of Ba/F3 cells dependent on JAK2V617F; AID 1446; inhibition, % at 5.6 µM; actives 1.1% (n = 220,000); Ba/F3 EpoR-JAK2V617F viability, ATP luminescence;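 active = inhibition above the campaign mean plus 3 SD over all tested compounds, cut at about 24% in these data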;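 note: cytokine-independent growth of Ba/F3 cells driven by EpoR plus mutant JAK2; 0% = DMSO-treated cells and 100% = JAK inhibitor I control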
IEC-6 tox: kills IEC-6 intestinal cells in KLF5 counter-screen | actives 0.78% (n = 290,000) | AID 1825 | inhibition, % at 5 µM | IEC-6 cytotoxicity, luminescence viability; in the data active = inhibition above about 22%;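 note: 0% = plate median of test compound wells and 100% = cytotoxic reference compound wells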
KLF5 inh: suppresses KLF5 promoter-driven expression; DLD-1 KLF5 promoter-luciferase reporter, luminescence; inhibition, % at 5 µM; actives 0.23% (n = 290,000);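 active = inhibition above a per-plate limit of that plate's mean compound inhibition plus 3 SD, cut at about 60% in these data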;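 note: 0% = DMSO wells and 100% = LY294002 at 200 µM; higher means less KLF5 promoter-driven luciferase light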
aSyn UTR inh: 5' untranslated region of α-synuclein, MLPCN primary screen; inhibition, % (tested at 7.5 µM); actives 0.82% (n = 300,000); alpha-synuclein 5'UTR reporter, inhibitor activity; in the data active = inhibition above about 60%;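 note: H4 neuroglioblastoma cells stably carrying SNCA 5'UTR luciferase fusion; 0% = DMSO wells and 100% = positive control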
BaF3 parental: parental Ba/F3 viability inhibition as JAK2V617F counter-screen | CellTiter-Glo ATP luminescence | inhibition, % at 5.6 µM | actives 1.1% (n = 220,000);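 active = inhibition above a per-campaign cutoff, the mean inhibition of all tested compounds plus 3 SD, cut at about 27% in these data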;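 note: 0% = DMSO wells and 100% = JAK Inhibitor I control wells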
APP 5UTR inh: APP translation inhibition. inhibition, % at 2 µM. actives 0.82% (n = 190,000). SH-SY5Y APP 5'UTR-luciferase reporter, luminescence. AID 1285;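 active = inhibition above a set limit, derived from the sample mean plus 3 SD, cut at about 45% in these data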
An asterisk follows results filed as active; ? = inconclusive; · = not tested or not shown. This is a sample that favours compounds with a hit; in the whole collection about 2.2% have one here.

SMILES | Ba/F3 V617F tox | IEC-6 tox | KLF5 inh | aSyn UTR inh | BaF3 parental | APP 5UTR inh
COc1ccc(COc2cc(-c3cccc(OC)c3)nc3ccc(N)cc23)cc1 | 81* | 6 | 1 | -33 | 84* | 96*
CCCCC1=CC2=CC(=O)C(C)(OC(=O)c3ccco3)C(=O)C2=CO1 (stereo unspecified) | · | · | · | 0 | · | ·
O=[N+]([O-])c1cccc(-c2nnc(C3CC3)o2)c1 | -6 | -4 | -23 | -5 | 35* | ·
CCn1cc(C(=O)NCc2ccco2)c(=O)c2cc(S(=O)(=O)N3CC(C)CC(C)C3)ccc21 (stereo unspecified) | 10 | 10 | -4 | 82* | 11 | 39
O=C(c1ccc(Cl)cc1)c1ccc(Oc2cc(NN3CCCCC3)c([N+](=O)[O-])cc2[N+](=O)[O-])cc1 | · | -1 | -10 | 28 | · | ·
O=C1C(=C2SCCCS2)CC/C1=C\c1ccc(F)cc1 | 1 | 3 | -82 | 119* | 1 | -49
c1ccc(CN2CCN(c3ncccn3)CC2)cc1 | · | 5 | -13 | -14 | · | ·
O=[N+]([O-])c1ccc(N2CCN(c3ccccn3)CC2)c(Cl)c1 | · | -4 | -28 | -46 | · | ·
Cc1nc2nc3c(c(=O)n2[nH]1)CCC3 | -1 | -7 | -31 | 11 | 7 | 17
COc1ccc(O)c(/C=N/NC(=O)c2ccc(OCc3cccc(Br)c3)cc2)c1 | -2 | -1 | -43 | 82* | 3 | 66*
Cc1ccc[n+](C(C)C(=O)c2ccc(Cl)cc2)c1 (stereo unspecified) | · | -12 | -14 | -1 | · | ·
CCN1CCN(CC2COc3ccccc3O2)CC1 (stereo unspecified) | · | 4 | -12 | -11 | · | ·
COC(=O)c1sc(S(=O)(=O)N2CCCCC2C(=O)O)c(C(=O)OC)c1C (stereo unspecified) | -3 | 1 | -45 | -3 | 2 | 59*
O=C(O)CCC(=O)NNc1nc2ccccc2nc1-c1ccccc1 | 1 | 0 | -50 | -31 | 90* | -8
Oc1ccccc1C(Nc1nccs1)c1ccc2cccnc2c1O (stereo unspecified) | 2 | 14 | 27 | 77* | -6 | ·
O=C(NC1CCCCCCC1)c1cc(COc2ccc3ncccc3c2)on1 | 7 | 2 | -9 | 26 | 39* | 4
COc1ccc(-c2cnnc(N/N=C/c3c(C)nn(-c4ccccc4)c3Cl)n2)cc1 | 5 | 6 | 10 | 11 | 5 | 62*
CCC(=O)c1cn(CC(=O)OC)c2ccccc12 | -3 | -5 | -28 | -18 | 2 | 68*
O=C1c2ccccc2C(=O)N1CC1=NCCc2ccccc21 | 15 | 0 | -38 | -29 | 42* | 15
Cc1ccccc1N1CC(O)(c2cccs2)[N+]2=C1CCCC2 (stereo unspecified) | 7 | 0 | -7 | · | 6 | -4
CCc1nnc(NC(=O)c2nc(Cl)ccc2Cl)s1 | · | -2 | -36 | 0 | · | ·
CCOC(=O)/C(=N\Nc1ccccc1Cl)N(C)C1CCCCC1 | 3 | 1 | 7 | 3 | 12 | 6
CC1(C)Cc2nc(-c3ccccc3)nc(SCC(O)CO)c2CO1 (stereo unspecified) | 1 | 3 | -27 | 0 | 61* | ·
Nc1ccc(Oc2ccc3c(c2)C(=O)NC3=O)cc1 | · | -6 | -61 | -2 | · | ·
CC(=O)Nc1nc(C)c(-c2csc(Nc3cccc([N+](=O)[O-])c3)n2)s1 | -2 | 12 | -41 | 67* | 3 | -10
SMILES | Ba/F3 V617F tox | IEC-6 tox | KLF5 inh | aSyn UTR inh | BaF3 parental | APP 5UTR inh
CCOc1ccc2c(c1)C(C)=CC(C)(C)N2S(=O)(=O)c1ccc(F)cc1 | · | 12 | -6 | -38 | · | ·
CC(C)CNC(=O)[C@H]1N2C(=O)c3ccccc3C2SC1(C)C (stereo partly specified) | · | 0 | -43 | 3 | · | ·
Cc1ccc(C(=O)N2c3ccccc3OCC2C)cc1 (stereo unspecified) | · | -7 | 5 | 3 | · | ·
C=CCn1c(SCC(=O)NC2CC2)nnc1C1CC1 | · | -2 | -44 | -2 | · | ·
COc1ccc(OC)c(/C=N/NC(=O)c2[nH]ncc2Br)c1 | -5 | -1 | -94 | -2 | -1 | ·
COc1c(Cl)cc(C(=O)NCc2ccco2)cc1Cl | · | 4 | -1 | 5 | · | ·
c1ccc(Nc2nc(-c3cccnc3)cs2)nc1 | 1 | -5 | -185 | -39 | 2 | -194
O=C1c2cccc3c([N+](=O)[O-])ccc(c23)C(=O)N1c1ccccn1 | 21 | 7 | -1 | -38 | 10 | 81*
CCCOc1ccc(S(=O)(=O)n2cc(Br)c(=O)[nH]c2=O)cc1 | 6 | -2 | -3 | 15 | 12 | 2
COc1ccc(/C=N/NC(=O)c2ccncc2)cc1COc1ccc(NC(C)=O)cc1 | 0 | -2 | -15 | 80* | 1 | ·
O=C(CCN1C(=O)c2cccc3cccc(c23)C1=O)Nc1ccon1 | 0 | -3 | -19 | -50 | 2 | 0
Cc1cc(NC(c2cccnc2)c2ccc3cccnc3c2O)no1 (stereo unspecified) | 1 | 18 | 28 | 77* | -1 | 54*
COc1ccc(-c2ccc3nnc(SCC(N)=O)n3n2)cc1 | 4 | 3 | -6 | 11 | 7 | -27
Cc1ccc(CCC(=O)Nc2ncc(Cc3cccc(Cl)c3Cl)s2)o1 | 0 | -2 | 5 | 27 | 0 | 96*
N#C/C(=C\c1ccc([N+](=O)[O-])o1)c1nc2ccccc2[nH]1 | -4 | 4 | -7 | -2 | 1 | 97*
CCCCCCCCCCCCCCCC[n+]1cccc2ccccc21 | 101* | 28* | -5 | · | 82* | 23
Cc1[nH]n(-c2ccccc2)c(=O)c1/C=N/NC(=O)c1ccc(O)cc1O | · | -2 | -64 | -12 | · | ·
Cc1cc(C(=O)Nc2cccc(C(=O)O)c2)oc1C | -3 | -12 | -2 | 87* | 5 | 2
COc1ccc(/C=C2\SC(=N)N(c3nccs3)C2=O)cc1OC | 4 | 4 | 10 | 65* | 9 | 22
NC(Cc1ccccc1)C(=O)N1CCCCC1 (stereo unspecified) | · | 8 | -17 | -4 | · | ·
COc1ccccc1C(=O)O/N=C(\N)c1ccccn1 | 3 | 8 | -90 | 31 | 10 | ·
C=CCn1c(O)c(N=NC(=S)Nc2ccc(OC)cc2)c2ccccc21 | 1 | 8 | -42 | 84* | 4 | 25
CCN(CC)S(=O)(=O)c1cccc(NC(=O)COC(=O)CCC(=O)c2ccc(F)cc2)c1 | -1 | -4 | 2 | 36 | 3 | -6
O=C1C(Cl)=C(NCCN2CCCCC2)C(=O)c2ccccc21 | 7 | 42* | 10 | ? | 26 | 95*
CCCCCCCn1c(NC(=O)CC)nc2ccccc21 | 1 | 15 | -10 | 68* | -1 | ·

Source: PubChem BioAssay
